High-throughput results deposited in PubChem BioAssay by National Center for Advancing Translational Sciences (NCATS).
In the library only some 19% were active in any assay of this set; here they are far more common.
MCF10A rereplic: A quantitative high throughput screen for small molecules that induce DNA re-replication in MCF 10a normal breast cells; MCF 10A DNA re-replication, Hoechst nuclear intensity, 48 h; Potency, µM (titrated, usually from 46.1 µM), without a hit: at the top dose activity, positive = re-replication, actives largely listed as activators; hit rate 2.9% among 350,000; further: potency means the concentration at half of the fitted maximal effect; % of control where 0% means no effect; nearly all actives have a fitted effect of over 50% in size
IL-1B inflam inh: qHTS for Inhibitors of Inflammasome Signaling: IL-1-beta AlphaLISA Primary Screen | THP-1 LPS/ATP IL-1B secretion, AlphaLISA, 16 h; active compounds read low | activity change, % at 57.5 µM | hit rate 4.7% among 360,000 | AID 743279, 2014; in the data active means activity change below about -50%; inconclusive means mostly about -30% to -49%; further: on the % scale 0 is the no-effect control and ±100 the full control effect
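THP-1 cells pretreated 1 hr with compounds (up to 57.5 uM final), then stimulated with LPS (250 ng/mL final) plus ATP (1.25 mM final); secreted IL-1B measured by AlphaLISA after 16 hr, decreased signal indicating inhibition.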
TDP1 cell CPT: qHTS for Inhibitors of human tyrosyl-DNA phosphodiesterase 1 (TDP1): qHTS in cells in presence of CPT; Potency, µM (highest dose often 46.2 µM), for inactives: top-dose activity change, negative = growth inhibition, actives largely listed as inhibitors; hit rate 12% among 420,000; AID 686979, 2013; chicken DT40 Tdp1-/-;hTDP1 cells + 20 nM CPT, ATP luminescence, 48 h; further: potency means the concentration at half of the fitted maximal effect; on the % scale 0 is the no-effect control and ±100 the full control effect; nearly all actives have a fitted effect of over 55% in size
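Chicken DT40 Tdp1-/- cells complemented with human TDP1, 400 cells/well, exposed to compounds plus 20 nM camptothecin for at least 48 h at 37 C; viability read as ATP content by CellTiter-Glo luminescence.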
SW480 rereplic: A quantitative high throughput screen for small molecules that induce DNA re-replication in SW480 colon adenocarcinoma cells | SW480 DNA re-replication, Hoechst DNA content imaging, 48 h | AID 624297, 2012 | Potency, µM (doses to about 46.1 µM), without a hit: at the highest dose re-replication activation, hits mostly activators | hit rate 1.8% among 340,000; further: potency means the concentration at half of the fitted maximal effect; % of control where 0% means no effect; nearly all actives have a fitted effect of over 55% in size
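Image-based read-out: total Hoechst fluorescence of nuclei (405 nm excitation, 500-530 nm emission), with hits raising the fraction of high-intensity nuclei. SW480 colon cells incubated 48 hr with compounds at 37 C.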
BCR signal inh: qHTS Assay to Find Inhibitors of Chronic Active B-Cell Receptor Signaling. ABC-DLBCL IkBa-CBG/CBR reporter, luminescence ratio, 4 h. hit rate 0.05% among 340,000. AID 493014, 2011. Potency, µM (series often up to 46.1 µM), for the others: at the top dose activity change, negative = inhibition, most hits filed as inhibitors; active means well fitted inhibition curve with a large enough effect in the signal ratio, with a control signal flat, not every such curve was filed as active; inconclusive means small, poorly fitted or top-dose-only effect, or effect the other way, or a change in a side signal; the % refers to the signal ratio;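 further: potency means the concentration at half of the fitted maximal effect; plate controls were basal doxycycline-induced cells for no effect and cells given 10 µM MG132 for full effect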
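TMD8 ABC-DLBCL cells carrying doxycycline-inducible green luciferase fused to IkappaBalpha plus unfused red luciferase were exposed to compounds (up to 46 uM) for 4 hrs at 37C. Activity came from the overlap-corrected green/red luminescence ratio.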
TDP1 cell noCPT: qHTS for Inhibitors of human tyrosyl-DNA phosphodiesterase 1 (TDP1): qHTS in cells in absence of CPT | DT40 Tdp1-/- hTDP1 cells, no CPT, ATP luminescence, 48 h | Potency, µM (series often up to 46.2 µM), for the others: top-dose activity change, negative = growth inhibition, hits mostly inhibitors | hit rate 15% among 420,000 | AID 686978, 2013; further: potency means the concentration at half of the fitted maximal effect; on the % scale 0 is the no-effect control and ±100 the full control effect; nearly all actives have a fitted effect of over 55% in size
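Readout: luminescence from CellTiter-Glo after 30 min in the dark at RT. Cells: DT40 Tdp1-/- with stable hTDP1, 400/well. Exposure: compounds alone, ≥48 hr, 37 °C.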
Starred values were filed as active, the others as inactive; ? = inconclusive; nt = no result given; [ ] = another dose, or the depositor's remark. Unless noted, the call rests on the fitted dose curve; in most records, active means well fitted curve in the direction sought with a large enough effect; inconclusive means small, poorly fitted or top-dose-only effect, or another doubt; inactive means no such curve, though single readings can be large; an effect the other way counts as inactive or inconclusive.

SMILES	MCF10A rereplic	IL-1B inflam inh	TDP1 cell CPT	SW480 rereplic	BCR signal inh	TDP1 cell noCPT
CCOCCc1nn2c(=O)cc(COC(=O)c3ccccc3NC(=O)c3ccccc3F)nc2s1	nt	nt	-5%	nt	nt	-29%
COc1ccccc1Cc1nc2ccccc2nc1SCC(=O)Nc1ccc2c(c1)OCO2	nt	nt	0%	nt	nt	-16%
O=C(Cn1ncc2c(=O)oc3ccccc3c21)Nc1cc(F)ccc1F	nt	nt	0%	nt	nt	-15%
Cc1cc(N/N=C/c2ccc(F)cc2)nc(-n2nc(C)cc2C)n1	?	48	2.9µM*	?	?	3.7µM*
CCc1c(-c2cccc(OC)c2)ncn1Cc1cccc(-c2ccccc2)c1	nt	-16	6.5µM*	nt	nt	8.2µM*
CC(=O)Nc1ccc(SCC(=O)c2cc(C)n(-c3ccccc3)c2C)cc1	0%	-9	-11%	-2%	-9%	-14%
O=C(Nc1cccc(-c2csc(Nc3cccc(C(F)(F)F)c3)n2)c1)c1cc([N+](=O)[O-])cc(C(F)(F)F)c1	?	4	7.3µM*	?	2%	5.8µM*
CC(C)c1cc(/C=C(\C#N)C(=O)NCCCc2ccccc2)cc(C(C)C)c1O	nt	nt	21µM*	nt	nt	21µM*
CCCc1c(-c2ccc(F)cc2)ncn1CCc1ccccc1OC	nt	-6	?	nt	nt	16µM*
O=C(NC1CCCCC1)C1CCC(=O)N(Cc2cccc(C(F)(F)F)c2)C1 (centres undefined)	-1%	9	-8%	-3%	2%	-29%
CN(CC(=O)Nc1ccccc1Cl)C(=O)COC(=O)C1CCN(c2ccc(C(F)(F)F)cn2)CC1	-2%	3	-21%	0%	-13%	?
Cc1ccc2sc(N(CCCN(C)C)C(=O)c3nc4ccccc4s3)nc2c1C	5%	-29	13µM*	?	-12%	6.5µM*
CCCNC(=O)N[C@H]1C=C[C@H](CC(=O)OC)O[C@@H]1CO	nt	-13	0%	nt	nt	6%
COCCCNc1ncnc2c1sc1nc(-c3ccco3)c3c(c12)CC(C)(C)OC3	5%	-14	?	-9%	7%	15µM*
COc1cc(-n2c(=O)c3ccccc3n(Cc3ccccc3)c2=O)cc(OC)c1OC	-2%	-19	?	-2%	-15%	-24%
N#C/C(=C\c1cccnc1)C(=O)Nc1ccc(O)cc1F	4%	19	-10%	-2%	-1%	-1%
Cc1cccc(C(=O)NNc2ncnc3c2cnn3-c2ccc(C)c(Cl)c2)c1	nt	nt	-21%	nt	5%	0%
CCc1cccc(CC)c1NC(=O)CN1CCc2cc(OC)c(OC)cc2C1	nt	nt	nt	nt	-11%	nt
Cc1cc(=O)[nH]c(SCC(=O)C23CC4CC(CC(C4)C2)C3)c1C#N	?	?	8.2µM*	?	?	18µM*
CCCCCCCCCCCCCCCC[N+](C)(C)Cc1ccc(F)cc1	15µM*	-74*	6.5µM*	?	nt	7.3µM*
Cc1cc(C)c(NC(=O)CSc2nc(=O)n(Cc3cccnc3)c3c2CCC3)c(C)c1	nt	nt	-3%	nt	2%	1%
CC(C)N(C(=O)c1nn(C)c2c1CSc1ccccc1-2)C1CCCCC1	?	-18	21µM*	8%	14%	10µM*
O=C(CC1(O)C(=O)N(Cc2ccccc2)c2ccc(Br)cc21)c1ccccc1 (centres undefined)	nt	nt	15µM*	nt	nt	5.8µM*
COc1cc2ccccc2cc1C(=O)Nc1ccc(Cl)c(-c2nc3ccccc3o2)c1	nt	nt	?	nt	nt	23µM*
O=C1CCCC2=C1C(c1cccc(Br)c1)n1nc(-c3ccco3)nc1N2 (centres undefined)	1%	-94*	?	3%	nt	?
SMILES	MCF10A rereplic	IL-1B inflam inh	TDP1 cell CPT	SW480 rereplic	BCR signal inh	TDP1 cell noCPT
Cn1c2c(c(=O)n(C)c1=O)C(c1ccccc1Cl)C(C#N)=C(N)O2 (centres undefined)	12%	-5	-17%	-11%	9%	-12%
CCN(c1ccccc1)S(=O)(=O)c1ccc(NC(=O)c2nc(S(C)(=O)=O)ncc2Cl)cc1	?	-97*	1.2µM*	5.2µM*	?	1µM*
CCCCCCCCCCCCCCC[C@@H](O)[C@H](CO)NC(C)=O	nt	nt	8%[4.12 µM]	nt	nt	6%[4.12 µM]
CCCN1Cc2cccc(C(=O)Nc3cc(OC)cc(OC)c3)c2C1=O	3%	0	-22%	14%	10%	-21%
C/C(=N/NC(=O)c1nnn(-c2nonc2N)c1-c1ccccc1)c1ccc2c(c1)OCO2	-1%	-86*	4%	-16%	1%	-10%
O=[N+]([O-])c1ccc(Oc2ccc(S(=O)(=O)N3CCCCC3)cc2)cc1	10%	-7	16µM*	-2%	2%	15µM*
CCOC(=O)[C@@H](C)N(Cc1ccc(OC)cc1)S(=O)(=O)N(Cc1ccccc1)[C@H](C(=O)OC)C(C)C	?	17	?	2%	11%	-93%
CCOc1ccccc1C(=O)Nc1cc2c(cc1N1CCOCC1)n(C)c(=O)n2C	nt	nt	15µM*	nt	nt	16µM*
COc1cc(-c2cc3nc(NCCc4ccc(S(N)(=O)=O)cc4)ccn3n2)cc(OC)c1OC	nt	-50*	23µM*	nt	nt	21µM*
O=C(Cc1csc(-c2ccccc2)n1)NCC(=O)Nc1ccc(F)c(F)c1F	-8%	1	-4%	-9%	4%	-9%
